AMA1-RON2 inh: qHTS for Inhibitors of AMA1-RON; Towards Development of Antimalarial Drug Lead: Primary Screen; Plasmodium falciparum AMA1 (3D7) - RON2 peptide interaction; AlphaScreen AMA1-biotinylated RON2 peptide binding; Potency, µM (titrated, usually from 58.2 µM), most hits filed as inhibitors; 360,000 compounds, 0.2% hits; AID 720542, 2013; further: nearly all actives have a fitted effect of over 45% in size
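AMA1 (3D7) with his tag at 25 nM final met compounds first, then biotinylated RON2 peptide at 25 nM; detection used donor plus acceptor beads, 10 µg/mL apiece, read by AlphaScreen after 30 min at room temperature.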
SARS PLP yeast: qHTS of Yeast-based Assay for SARS-CoV PLP; Potency, µM (doses to about 32.9 µM), usual class: activators; 330,000 compounds, 0.19% hits; AID 485353, 2010; S. cerevisiae expressing SARS-CoV PLpro, growth rescue; calls by dose curve; further: nearly all actives have a fitted effect of over 55% in size
Cycloheximide cs: Cycloheximide Counterscreen for Small Molecule Inhibitors of Shiga Toxin; max response, %; cell reporter, cycloheximide protein synthesis inhibition counterscreen; 300,000 compounds, 12% hits; in the data active means max response mostly above about 13%, no sharp cut-off; inactive means mostly below about 14%; further: read at 38.3 µM for the half of the compounds with a filed dose
Pf growth 96h: Primary qHTS for delayed death inhibitors of the malarial parasite plastid, 96 hour incubation; P. falciparum luciferase reporter growth, 96 h; Potency, µM (highest dose often 28.7 µM), most hits filed as inhibitors; 320,000 compounds, 6.9% hits
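Luminescence readout: decreased luciferase signal marks inhibited growth of reporter-expressing P. falciparum in infected red cells (2% hematocrit, 0.05% parasitemia final), exposed to compound two generations (96 h, 37 C, 5% CO2).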
Pf growth 48h: Primary qHTS for delayed death inhibitors of the malarial parasite plastid, 48 hour incubation. P. falciparum luciferase growth in erythrocytes, 48 h. Potency, µM (highest dose often 28.7 µM), usual class: inhibitors. 310,000 compounds, 5.9% hits. AID 504832, 2011
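Luciferase-expressing P. falciparum in infected erythrocytes (2% hematocrit, 0.1% parasitemia final) in RPMI 1640/0.5% Albumax were exposed to compound for 48 hours at 37 C, 5% CO2; growth read as luminescence.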
Shiga inhibitor: A qHTS for Small Molecule Inhibitors of Shiga Toxin. Vero cells, Shiga toxin protein synthesis inhibition reporter. inhibition, % at 38.7 µM. AID 2315, 2010. 290,000 compounds, 9.2% hits; in the data active means inhibition mostly above about 28%, no sharp cut-off; inactive means mostly below about 43%
Hits are given with their value; 0 = inactive; ? = inconclusive; - = no result given; [ ] = remark or other dose. Only some compounds are listed: those with a hit (about 19% of all), similar ones and a draw of the others. Unless noted, the call rests on the fitted dose curve; in most records, active means well fitted curve in the direction sought with a large enough effect; inconclusive means small, poorly fitted or top-dose-only effect, or another doubt; inactive means no such curve, though single readings can be large; an effect the other way counts as inactive or inconclusive.

SMILES | AMA1-RON2 inh | SARS PLP yeast | Cycloheximide cs | Pf growth 96h | Pf growth 48h | Shiga inhibitor
O=C(COc1ccccc1Cl)Nc1ccc2c(c1)C(=O)NC2=O | 0 | 0 | 0 | ? | 0 | 0
O=C(COc1nc2ccccc2nc1N1CCOCC1)Nc1cccc(S(=O)(=O)N2CCCCC2)c1 | 0 | 0 | 0 | ? | 0 | 0
COc1cccc(OC)c1C(=O)N1CCNCC1 | 0 | 0 | 0 | ? | 0 | -
COc1ccc(C(=O)NC(C)c2ccc(-n3ccnc3)cc2)cc1[N+](=O)[O-] (stereo unspecified) | 0 | 0 | 0 | ? | ? | 0
CC(C)(C)OC(=O)N1CCC(CNC(=O)c2ccc(F)cc2)CC1 | 0 | 0 | 0 | 0 | 1.7µM | 0
COc1ccccc1OC(=O)Nc1ccc(Cl)cc1 | 0 | 0 | 31.9 | 0 | - | 58.1
CCNC(=O)/C(=C/c1ccc2c(c1)OCO2)NC(=O)c1ccc(Br)cc1 | 0 | 0 | 0 | 0 | 0 | 0
COc1ccc(C2=NOC(C(=O)Nc3ccc(C(C)=O)cc3)C2)cc1OC (stereo unspecified) | 0 | 0 | 29 | 0 | 0 | 75
Cc1ccc(SCCOCCN2CCOCC2)cc1 | 0 | 0 | 0 | ? | 0 | 0
O=C(c1ccc(OC2CCN(CCc3ccccc3)CC2)cc1)N1CCCC(CCCO)C1 (stereo unspecified) | 0 | 0 | 0 | 0 | ? | 0
Cc1ccc(C(=O)Nc2ccc(Cl)cn2)cc1S(=O)(=O)N1CCOCC1 | 0 | 0 | 35 | 0 | 0 | 61
CN1CCN(C(=S)NC(=O)c2ccc(C(C)(C)C)cc2)CC1 | 0 | 0 | 0 | 0 | 0 | 0
O=C(NC1CC1)c1sc2ccccc2c1Cl | 0 | 0 | 31.6 | 0 | 0 | 58.5
O=C(N/N=C/c1cc(Br)c(O)c(Br)c1)c1cccnc1 | 0 | 0 | 0 | 0 | 0 | 0
C/C(=N\NC(N)=S)c1cc(-c2ccccc2)c(-c2ccccc2)s1 | 0 | 0 | 0 | ? | 9.28µM | -
CC(C)C(=O)Nc1nnc(SCC(=O)NC2CCCC2)s1 | 0 | 0 | 0 | 0 | 0 | 0
O=C(COC(=O)Cc1ccc(Cl)cc1)NCc1cccs1 | 0 | 0 | - | - | - | -
COc1ccc(-c2csc(NC(=S)NC(=O)c3cc4ccccc4o3)n2)cc1Br | 0 | 0 | 14.2 | ? | 0 | 0
CCCCN(C(=O)CSc1nn(-c2ccc(F)cc2)c(=S)s1)c1c(N)n(CCCC)c(=O)[nH]c1=O | 0 | 0 | - | 13µM | ? | -
CC1(C)C2C/C(=N\O)C(C)(/[N+]([O-])=C/c3cccc([N+](=O)[O-])c3)CC21 (stereo unspecified) | 0 | 0 | 0 | 0 | 0 | 0
Cc1ccc(C2(c3noc(CN(C)CC4CCCCO4)n3)CCCC2)cc1 (stereo unspecified) | 0 | 0 | 0 | ? | ? | 0
Cn1c(COc2ccccc2)nnc1SCCC(=O)Nc1ccccc1 | 0 | 0 | 0 | 0 | 0 | 0
CCOC(=O)C/C(C)=N/NC(=O)c1cccs1 | 0 | 0 | 22.1 | 0 | 0 | 71.4
COc1ccc(N(CC(=O)NCc2ccco2)S(=O)(=O)c2ccccc2)cc1 | 0 | 0 | 0 | 6.6µM | 0 | 0
O=C(NCc1ccco1)c1nc2c(nnn2Cc2cccc(Cl)c2)c(=O)[nH]1 | 0 | 0 | 0 | 0 | 0 | 0
CN(C)C(=O)COC(=O)Cc1ccc(OC(=O)c2ccc(N=C(N)N)cc2)cc1 | - | - | - | ? | 0 | -
O=C(COc1ccc(F)cc1)Nc1cc(Cl)ccc1-n1cncn1 | 0 | 0 | - | 0 | ? | -

From PubChem BioAssay
